Measurements published in PubChem BioAssay (NCI).
Compounds without any hit were thinned out: in the full panel of roughly 79,000, 15% have a hit. Activity calls are given as the source filed them. No stated cut-off is given here; in the data, active means growth inhibition above about 70%; inactive means the rest.

Key:
[1] = NCI Yeast Anticancer Drug Screen. Data for the rad50 strain (AID 155);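 further: 0% = growth of vehicle-only cultures of the same strain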; conditions: S. cerevisiae rad50 strain growth inhibition, stronger effect = higher value
How it was run: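 Vehicle-treated cultures provide the reference for the growth inhibition reported for compound-exposed, repair-deficient yeast.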

[2] = NCI Yeast Anticancer Drug Screen. Data for the mec2-1 strain (AID 157); conditions: S. cerevisiae mec2-1 strain, stronger effect = higher value
How it was run: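 Test agents were screened against the mec2-1 yeast strain, with defined DNA repair or cell cycle alteration. Growth was scored as inhibition against vehicle-only controls.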

[3] = NCI Yeast Anticancer Drug Screen. Data for the sgs1 mgt1 strain (AID 161);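 further: 0% = growth of cultures given vehicle only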; conditions: S. cerevisiae sgs1 mgt1 strain, stronger effect = higher value
How it was run: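 Read-out: growth inhibition vs vehicle controls. Cells: mutant yeast strain deficient in DNA damage repair.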

[4] = NCI Yeast Anticancer Drug Screen. Data for the cln2 rad14 strain (AID 165);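 further: 0% = growth equal to vehicle treated cultures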; conditions: S. cerevisiae cln2 rad14 strain, stronger effect = higher value
How it was run: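 Growth of compound-exposed yeast (cln2 rad14 genotype) measured and expressed as inhibition relative to vehicle.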

[5] = NCI Yeast Anticancer Drug Screen. Data for the bub3 strain (AID 167); conditions: S. cerevisiae bub3 mutant strain, stronger effect = higher value
How it was run: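 Mutant yeast screening strain plus compound; vehicle-treated cultures serve as the 0% inhibition reference.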

[6] = NCI Yeast Anticancer Drug Screen. Data for the mlh1 rad18 strain (AID 175); conditions: S. cerevisiae mlh1 rad18 strain growth inhibition, stronger effect = higher value
How it was run: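 In this whole-cell yeast screen, a strain with altered DNA damage repair is challenged with compound, and its growth is measured against matched vehicle-treated controls.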

[7] = at 5.0 µM (retest, dose inferred, filed as 0.5)
[8] = at 50.0 µM (retest, dose inferred, filed as 5.0)

Measured: growth inhibition

CC1(C(Cl)(Cl)Cl)C=CC(=NO)C=C1 (stereo not given)
active: [3]; at 50.0 µM 70.8%
inactive: [1]; [7] 1% | [1]; [8] 28% | [1]; at 50.0 µM 65.8% | [2]; [7] 2% | [2]; [8] 34% | [2]; at 50.0 µM 21.4% | [3]; [7] 1% | [3]; [8] 44% | [4]; [7] 3% | [4]; [8] 26% | [4]; at 50.0 µM 30.1% | [5]; [7] -4% | [5]; [8] 29% | [5]; at 50.0 µM 18.7% | [6]; [7] -4% | [6]; [8] 34% | [6]; at 50.0 µM 54.1%

O=Cc1nc2c3cccnc3ccc2n1Cc1ccccc1
inactive: [1]; [7] -4% | [1]; [8] 24% | [1]; at 50.0 µM 0.05% | [2]; [7] -17% | [2]; [8] 8% | [2]; at 50.0 µM -18.8% | [3]; [7] -17% | [3]; [8] 15% | [3]; at 50.0 µM 35.4% | [4]; [7] -2% | [4]; [8] 5% | [4]; at 50.0 µM 26.7% | [5]; [7] 0% | [5]; [8] 11% | [5]; at 50.0 µM 57.4% | [6]; [7] 8% | [6]; [8] 34% | [6]; at 50.0 µM 40.9%

Cc1cc(O)c(/C=N/C(=S)Nc2ccc(S(N)(=O)=O)cc2)c(=O)o1
inactive: [1]; [7] 17% | [1]; [8] 42% | [1]; at 50.0 µM -24.4% | [2]; [7] 13% | [2]; [8] 32% | [2]; at 50.0 µM 4.9% | [3]; [7] 19% | [3]; [8] 57% | [3]; at 50.0 µM -10.2% | [4]; [7] 8% | [4]; [8] 39% | [4]; at 50.0 µM -6.55% | [5]; [7] 31% | [5]; [8] 56% | [5]; at 50.0 µM 1.45% | [6]; [7] 9% | [6]; [8] 44% | [6]; at 50.0 µM -33.1%

Cc1ccc(Cc2n[nH]c(=O)n2N2C(=O)c3ccccc3C2=O)cc1
inactive: [1]; [7] 18% | [1]; [8] 16% | [1]; at 50.0 µM -24.8% | [2]; [7] 9% | [2]; [8] 14% | [2]; at 50.0 µM -37.2% | [3]; [7] 9% | [3]; [8] 9% | [3]; at 50.0 µM -33.4% | [4]; [7] 9% | [4]; [8] 17% | [4]; at 50.0 µM -5.1% | [5]; [7] 18% | [5]; [8] 13% | [5]; at 50.0 µM -25.1% | [6]; [7] 13% | [6]; [8] 12% | [6]; at 50.0 µM -38.2%

CC(=O)OCC1OC(N2CCc3cc([N+](=O)[O-])ccc32)C(OC(C)=O)C(OC(C)=O)C1OC(C)=O (stereo not given)
inactive: [1]; [7] 2% | [1]; [8] -4% | [1]; at 50.0 µM -15.4% | [2]; [7] -19% | [2]; [8] 20% | [2]; at 50.0 µM -1.35% | [3]; [7] 3% | [3]; [8] 23% | [3]; at 50.0 µM -9.2% | [4]; [7] 7% | [4]; [8] -3% | [4]; at 50.0 µM 41.9% | [5]; [7] 3% | [5]; [8] 1% | [5]; at 50.0 µM -3.25% | [6]; [7] 11% | [6]; [8] 18% | [6]; at 50.0 µM -16.8%

CCCCCCCCCCCCc1ccc(S(=O)(=O)O)cc1.[Zn+2]
inactive: [1]; [7] -2% | [1]; [8] 55% | [2]; [7] 19% | [2]; [8] 27% | [2]; at 50.0 µM 13.2% | [3]; [7] -4% | [3]; [8] 59% | [4]; [7] 3% | [4]; [8] 38% | [4]; at 50.0 µM -49% | [5]; [7] -8% | [5]; [8] 35% | [5]; at 50.0 µM 6.15% | [6]; [7] -2% | [6]; at 50.0 µM 30.1%
active: [1]; at 50.0 µM 78.4% | [3]; at 50.0 µM 75.3% | [6]; [8] 71%

O=S1(=O)CC=C1c1ccccc1
active: [1]; [8] 78% | [1]; at 50.0 µM 96.3% | [2]; [8] 92% | [2]; at 50.0 µM 96.5% | [3]; [8] 89% | [3]; at 50.0 µM 94.8% | [4]; at 50.0 µM 73.8% | [5]; [8] 84% | [5]; at 50.0 µM 95.2% | [6]; [8] 92% | [6]; at 50.0 µM 97.7%
inactive: [1]; [7] 8% | [2]; [7] 8% | [3]; [7] 7% | [4]; [7] 5% | [4]; [8] 61% | [5]; [7] 2% | [6]; [7] 2%

COc1cc(-c2oc(C=Nc3ccccc3)c([N+](=O)[O-])c2-c2ccc(O)c(OC)c2)ccc1O
active: [3]; [8] 74% | [4]; [8] 74% | [5]; [8] 91%
inactive: [1]; [7] 22% | [1]; [8] 32% | [1]; at 50.0 µM 34.1% | [2]; [7] 19% | [2]; [8] 38% | [2]; at 50.0 µM -7.5% | [3]; [7] -14% | [3]; at 50.0 µM 31.4% | [4]; [7] 7% | [4]; at 50.0 µM -18.1% | [5]; [7] 5% | [5]; at 50.0 µM -16.8% | [6]; [7] 25% | [6]; [8] 61% | [6]; at 50.0 µM 1.65%

O=C(O)CSC(=S)N1CCCC1
inactive: [1]; [7] -4% | [1]; [8] 5% | [1]; at 50.0 µM 46% | [2]; [7] 2% | [2]; [8] 3% | [2]; at 50.0 µM -5.3% | [3]; [7] -4% | [3]; [8] 4% | [3]; at 50.0 µM -14.5% | [4]; [7] 2% | [4]; [8] 2% | [4]; at 50.0 µM -40.7% | [5]; [7] 2% | [5]; [8] -3% | [5]; at 50.0 µM -5.6% | [6]; [7] -4% | [6]; [8] 8% | [6]; at 50.0 µM -15.8%

COC(=O)c1ccccc1C=C(c1ccc([N+](=O)[O-])cc1)c1ccc([N+](=O)[O-])cc1
active: [1]; [8] 94% | [1]; at 50.0 µM 93.2% | [2]; [8] 99% | [2]; at 50.0 µM 95.8% | [3]; [8] 98% | [3]; at 50.0 µM 96.5% | [4]; [8] 97% | [4]; at 50.0 µM 95.1% | [5]; [8] 98% | [5]; at 50.0 µM 94.6% | [6]; [8] 97% | [6]; at 50.0 µM 96%
inactive: [1]; [7] 4% | [2]; [7] -2% | [3]; [7] 4% | [4]; [7] -11% | [5]; [7] -2% | [6]; [7] 28%
